Laboratory results: PubChem BioAssay (NCI)
Compounds without any hit were thinned out: in the full panel of roughly 83,000, 20% have a hit.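 In brief: 96-well plates, 48 h treatment, single concentration, percent growth endpoint.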 Active and inactive are the calls of the source. Rule for the calls: active = growth percent below 10; inactive = the rest.

Assays:
Experiment in all cases: NCI-60 one-dose screen, 48 h (100 = growth as untreated, 0 = no growth, -100 = all killed)
Settings in all cases: 10 µM unless noted
HCT-15 colon = system: HCT-15 colon
HT29 colon = system: HT29 colon
SNB-75 CNS = system: SNB-75 CNS
SNB-19 CNS = system: SNB-19 CNS
U251 CNS = system: U251 CNS
PC-3 prostate = system: PC-3 prostate
SK-MEL-5 melanoma = system: SK-MEL-5 melanoma
UACC-62 melanoma = system: UACC-62 melanoma
LOX IMVI melanoma = system: LOX IMVI melanoma
SK-MEL-28 melanoma = system: SK-MEL-28 melanoma
SK-MEL-2 melanoma = system: SK-MEL-2 melanoma
SN12C renal = system: SN12C renal
UO-31 renal = system: UO-31 renal
TK-10 renal = system: TK-10 renal
ACHN renal = system: ACHN renal
CAKI-1 renal = system: CAKI-1 renal
CCRF-CEM leukemia = system: CCRF-CEM leukemia
MOLT-4 leukemia = system: MOLT-4 leukemia
A498 renal = system: A498 renal

Measured: growth

CCOC(=O)CC(C#N)(CC(=O)OCC)C(=O)OCC
inactive: HCT-15 colon 99.4% | HT29 colon 125% | SNB-75 CNS 89.7% | SNB-19 CNS 111% | U251 CNS 94.8% | PC-3 prostate 89.2% | SK-MEL-5 melanoma 98% | UACC-62 melanoma 97.7% | LOX IMVI melanoma 103% | SK-MEL-28 melanoma 98% | SK-MEL-2 melanoma 106% | SN12C renal 95.1% | UO-31 renal 96.1% | TK-10 renal 139% | ACHN renal 107% | CAKI-1 renal 99.5% | CCRF-CEM leukemia 102% | MOLT-4 leukemia 109%

COc1ccc(NC(=O)c2cc3ccccc3nc2Nc2cc(OC)c(OC)c(OC)c2)cc1
inactive: HCT-15 colon 36.3% | HT29 colon 64.3% | SNB-75 CNS 69.4% | SNB-19 CNS 78.9% | U251 CNS 54.2% | PC-3 prostate 57.6% | SK-MEL-5 melanoma 44.3% | UACC-62 melanoma 64.4% | LOX IMVI melanoma 52.8% | SK-MEL-28 melanoma 73.2% | SK-MEL-2 melanoma 89.2% | SN12C renal 69.7% | UO-31 renal 59.7% | TK-10 renal 90.7% | ACHN renal 53% | CAKI-1 renal 70.2% | CCRF-CEM leukemia 43.6% | MOLT-4 leukemia 49.2%

CCN(C(=O)c1cc2ncccc2[nH]1)[C@H]1CCC[C@@H](NCc2cccc(F)c2)C1
inactive: HCT-15 colon 100% | HT29 colon 105% | SNB-75 CNS 88% | SNB-19 CNS 98.7% | U251 CNS 107% | PC-3 prostate 102% | SK-MEL-5 melanoma 96.3% | UACC-62 melanoma 98% | LOX IMVI melanoma 94.8% | SK-MEL-28 melanoma 103% | SK-MEL-2 melanoma 105% | SN12C renal 95.3% | UO-31 renal 74.3% | TK-10 renal 92.6% | ACHN renal 102% | CAKI-1 renal 101% | CCRF-CEM leukemia 128% | MOLT-4 leukemia 95.9%

O=S(=O)(O)CCl
inactive: HCT-15 colon 96.3% | HT29 colon 95.9% | SNB-75 CNS 86.1% | SNB-19 CNS 106% | U251 CNS 97.1% | PC-3 prostate 91.6% | SK-MEL-5 melanoma 103% | UACC-62 melanoma 100% | LOX IMVI melanoma 86.8% | SK-MEL-28 melanoma 102% | SK-MEL-2 melanoma 104% | SN12C renal 98.8% | UO-31 renal 91.6% | TK-10 renal 92% | ACHN renal 103% | CAKI-1 renal 103% | A498 renal 111% | MOLT-4 leukemia 99.4%

CCN(C(=O)c1cc2ccccc2[nH]1)[C@H]1CCC[C@@H](NCc2ccc(OC)cc2)C1
inactive: HCT-15 colon 81% | HT29 colon 76.2% | SNB-75 CNS 80.6% | SNB-19 CNS 91.3% | U251 CNS 101% | PC-3 prostate 88.5% | SK-MEL-5 melanoma 91.2% | UACC-62 melanoma 95.6% | LOX IMVI melanoma 89% | SK-MEL-28 melanoma 98.3% | SK-MEL-2 melanoma 100% | SN12C renal 92.2% | UO-31 renal 66% | TK-10 renal 81% | ACHN renal 94.7% | CAKI-1 renal 96% | CCRF-CEM leukemia 102% | MOLT-4 leukemia 70.2%

NC(CC(N)C(=O)O)C(=O)O (stereo unspecified)
inactive: HCT-15 colon 88.4% | HT29 colon 84.4% | SNB-75 CNS 88.4% | SNB-19 CNS 108% | U251 CNS 93.8% | PC-3 prostate 92.2% | SK-MEL-5 melanoma 85% | UACC-62 melanoma 98% | LOX IMVI melanoma 99.4% | SK-MEL-28 melanoma 90.1% | SK-MEL-2 melanoma 98.6% | SN12C renal 93.8% | UO-31 renal 94.8% | TK-10 renal 110% | ACHN renal 95.7% | CAKI-1 renal 97% | A498 renal 108% | MOLT-4 leukemia 107%

Cc1nc(Nc2cccnc2)sc1C(=O)/C=C/c1ccc(Cl)cc1
active: HT29 colon 6.4% | SNB-75 CNS -1.63% | U251 CNS 3.86% | LOX IMVI melanoma 0.346% | SN12C renal 7.95% | TK-10 renal 8.61% | CCRF-CEM leukemia 1.72%
inactive: HCT-15 colon 15% | SNB-19 CNS 14.2% | PC-3 prostate 29.4% | SK-MEL-5 melanoma 73.1% | UACC-62 melanoma 36.1% | SK-MEL-28 melanoma 77.8% | SK-MEL-2 melanoma 82.6% | UO-31 renal 25.3% | ACHN renal 40.1% | CAKI-1 renal 47.1% | MOLT-4 leukemia 53%

O=C(NNC(=S)Nc1ccccc1)c1ccccn1
active: UACC-62 melanoma 5% | CAKI-1 renal 5.93%
inactive: HCT-15 colon 22.8% | HT29 colon 57.2% | SNB-75 CNS 67.5% | SNB-19 CNS 52.2% | U251 CNS 20.4% | PC-3 prostate 34.4% | SK-MEL-5 melanoma 13.8% | LOX IMVI melanoma 25.9% | SK-MEL-28 melanoma 46% | SK-MEL-2 melanoma 85.6% | SN12C renal 43.7% | UO-31 renal 19.8% | TK-10 renal 50.2% | ACHN renal 16.4% | CCRF-CEM leukemia 18.8% | MOLT-4 leukemia 13.8%

COc1ccc(-n2cnc3c(sc4ncc(Cl)cc43)c2=O)cc1
inactive: HCT-15 colon 101% | HT29 colon 79.3% | SNB-75 CNS 90.3% | SNB-19 CNS 108% | U251 CNS 74.7% | PC-3 prostate 83.1% | SK-MEL-5 melanoma 99.1% | UACC-62 melanoma 109% | LOX IMVI melanoma 58% | SK-MEL-28 melanoma 102% | SK-MEL-2 melanoma 120% | SN12C renal 101% | TK-10 renal 89.9% | ACHN renal 82.1% | CAKI-1 renal 86.6% | A498 renal 76.8% | MOLT-4 leukemia 96.6%
active: UO-31 renal 5.62%

CC(C)CCN(CCCNc1c2c(nc3ccccc13)CCCC2)CCC(C)C
inactive: HCT-15 colon 72.9% | HT29 colon 46.3% | SNB-75 CNS 76.8% | SNB-19 CNS 87.2% | U251 CNS 65.1% | PC-3 prostate 73.6% | SK-MEL-5 melanoma 83.1% | UACC-62 melanoma 97.2% | LOX IMVI melanoma 76.4% | SK-MEL-28 melanoma 86.2% | SK-MEL-2 melanoma 109% | SN12C renal 89.7% | UO-31 renal 56.5% | TK-10 renal 93.8% | ACHN renal 98% | CAKI-1 renal 76.5% | CCRF-CEM leukemia 74.3% | MOLT-4 leukemia 70.7%

O=C(CNc1c(Cl)cccc1Cl)Nc1ccc(-c2nc3ccccc3s2)cc1
inactive: HT29 colon 69.8% | SNB-75 CNS 59.2% | SNB-19 CNS 73.9% | U251 CNS 27.7% | PC-3 prostate 85.9% | SK-MEL-5 melanoma 21.2% | UACC-62 melanoma 35.1% | SK-MEL-28 melanoma 104% | SK-MEL-2 melanoma 84.8% | SN12C renal 48% | UO-31 renal 73.7% | TK-10 renal 106% | ACHN renal 42.3% | CAKI-1 renal 28.8%
active: HCT-15 colon 2.42% | LOX IMVI melanoma -49.3% | CCRF-CEM leukemia 2.24% | MOLT-4 leukemia 5.63%

O=S(=O)(NCCNc1nccc(-c2c(-c3ccccc3)nc3sccn23)n1)c1ccc(O)cc1
active: SK-MEL-5 melanoma 7.89%
inactive: HCT-15 colon 47.9% | HT29 colon 21.4% | SNB-75 CNS 28.7% | SNB-19 CNS 56.5% | U251 CNS 41.5% | PC-3 prostate 57.9% | UACC-62 melanoma 52.4% | LOX IMVI melanoma 31.4% | SK-MEL-28 melanoma 47.6% | SK-MEL-2 melanoma 49.7% | SN12C renal 40.3% | UO-31 renal 31.4% | TK-10 renal 62.2% | ACHN renal 25.8% | CAKI-1 renal 53.5% | CCRF-CEM leukemia 52.2% | MOLT-4 leukemia 28.7%

CCC(C)NCC(=O)O (stereo unspecified)
inactive: HCT-15 colon 88.5% | HT29 colon 78.8% | SNB-75 CNS 90.9% | SNB-19 CNS 107% | U251 CNS 98.7% | PC-3 prostate 102% | SK-MEL-5 melanoma 97.5% | UACC-62 melanoma 108% | LOX IMVI melanoma 109% | SK-MEL-28 melanoma 104% | SK-MEL-2 melanoma 85.6% | SN12C renal 110% | UO-31 renal 98.4% | TK-10 renal 107% | ACHN renal 97.7% | CAKI-1 renal 97.7% | A498 renal 107% | MOLT-4 leukemia 106%

COc1cc(OC)c(C(=O)/C=C/c2ccc(C(F)(F)F)cc2)c(OC)c1
inactive: HCT-15 colon 29.4% | HT29 colon 26.9% | SNB-75 CNS 30% | SNB-19 CNS 57.5% | U251 CNS 46.2% | PC-3 prostate 54.5% | SK-MEL-5 melanoma 62.2% | UACC-62 melanoma 48.2% | LOX IMVI melanoma 32.4% | SK-MEL-28 melanoma 67.4% | SK-MEL-2 melanoma 45.4% | SN12C renal 41.2% | UO-31 renal 56.4% | TK-10 renal 84.6% | ACHN renal 60% | CAKI-1 renal 79.3% | CCRF-CEM leukemia 25.9% | MOLT-4 leukemia 24%

COc1ccc(C(=O)c2cc(OC)c(OC)c(OC)c2)cc1/C=C/C(=O)c1ccc(O)cc1
active: HCT-15 colon -29.5% | U251 CNS 0.446% | LOX IMVI melanoma 0.734% | ACHN renal -62.8%
inactive: HT29 colon 26.2% | SNB-75 CNS 28.7% | SNB-19 CNS 34.8% | PC-3 prostate 54.1% | SK-MEL-5 melanoma 11.3% | UACC-62 melanoma 20.1% | SK-MEL-28 melanoma 22.5% | SK-MEL-2 melanoma 14.8% | SN12C renal 17.7% | UO-31 renal 36.4% | TK-10 renal 75.1% | CAKI-1 renal 24.8% | CCRF-CEM leukemia 10.7% | MOLT-4 leukemia 15.5%

Cc1nc(Nc2cccnc2)sc1C(=O)/C=C/c1ccc(F)cc1
inactive: HCT-15 colon 20.4% | SNB-19 CNS 18.9% | U251 CNS 12.9% | PC-3 prostate 27.6% | SK-MEL-5 melanoma 67.6% | UACC-62 melanoma 46.3% | SK-MEL-28 melanoma 87.6% | SK-MEL-2 melanoma 92.4% | UO-31 renal 29.9% | TK-10 renal 54% | ACHN renal 38.7% | CAKI-1 renal 46.2% | MOLT-4 leukemia 81.7%
active: HT29 colon 8.45% | SNB-75 CNS 2.4% | LOX IMVI melanoma 8.41% | SN12C renal 5.77% | CCRF-CEM leukemia 1.27%

CCCOC(=O)C1(O)CCCC1
inactive: HCT-15 colon 93.9% | HT29 colon 96.3% | SNB-75 CNS 80.9% | SNB-19 CNS 108% | U251 CNS 104% | PC-3 prostate 96.9% | SK-MEL-5 melanoma 99.4% | UACC-62 melanoma 105% | LOX IMVI melanoma 108% | SK-MEL-28 melanoma 99.2% | SK-MEL-2 melanoma 90.8% | SN12C renal 102% | UO-31 renal 90.6% | TK-10 renal 98.8% | ACHN renal 94% | CAKI-1 renal 102% | A498 renal 103% | MOLT-4 leukemia 93.1%
